Source: PubChem BioAssay AID2315 (National Center for Advancing Translational Sciences (NCATS), 2010)
About 27,000 (9.3%) of roughly 290,000 compounds were called active. This is one part of a sample in which actives are shown more often than they occur. Unmarked numbers belong to inactive results. Rule as the data show it: active = inhibition mostly above about 28% (no sharp cut-off); inactive = mostly below about 43%.

Assay: A qHTS for Small Molecule Inhibitors of Shiga Toxin; also: 0% is about no effect
Conditions: Vero cells, Shiga toxin protein synthesis inhibition reporter; at 38.7 µM, stronger effect = higher value

| SMILES | inhibition |
| --- | --- |
| Nc1ccccc1SC(C[N+](=O)[O-])c1ccccc1 (stereo unspecified) | 77.6% (active) |
| COC(=O)c1ccccc1NC(=O)Cc1ccccc1OC | 0.83% |
| S=C(NN=C1CCN(Cc2ccccc2)CC1)NC1CCCCC1 | 9.13% |
| COc1ccc(CN(C)C(=O)Cc2ccsc2)c(OC)c1OC | -10.3% |
| Cc1cccc(NS(=O)(=O)c2ccc(-c3cnc(C4CC4)o3)cc2)c1 | 14.4% |
| CC(=O)c1ccc(N2CCN(CC(O)c3ccccc3)CC2)cc1 (stereo unspecified) | 26.5% |
| Cc1ccc(C(=O)N2CC(=O)Nc3ccc(F)cc3C2c2ccc(F)cc2)cc1 (stereo unspecified) | 2.9% |
| Cc1ccc2c(c1)N(CC(=O)NCC1CCCO1)C(=O)CO2 (stereo unspecified) | 40.5% |
| Cc1ccc([N+](=O)[O-])cc1S(=O)(=O)N1CCCN(C)CC1 | -3.46% |
| Cc1cccc(NC(=O)CCn2c(=O)oc3ccccc32)c1 | 63.6% |
| Cc1onc(-c2ccccc2Cl)c1C(=O)NCCn1ccc2ccccc21 | -2.64% |
| COc1ccc(N(Cc2cc3ccc(C)cc3[nH]c2=O)S(=O)(=O)c2ccccc2)cc1 | -1.62% |
| O=C(Nc1ccccc1)Nc1nc2ccccc2s1 | 106% (active) |
| Oc1ccc(/C=N/Nc2nc(-c3ccccc3F)nc3ccccc23)c(O)c1 | 16% |
| COCCCNc1nc2ccccc2nc1NS(=O)(=O)c1ccc(F)cc1 | 2.37% |
| CN(Cc1ccccc1)C(=O)C1CCCN(c2ncnc3c2nc2n3CCCCC2)C1 (stereo unspecified) | 21.9% |
| O=C(Nc1ccc2c(c1)OCO2)c1sc2cc(Cl)ccc2c1Cl | -13.4% |
| COc1ccc(C2/C(=C(/O)c3ccc4c(c3)CC(C)O4)C(=O)C(=O)N2Cc2ccncc2)cc1 (stereo unspecified) | 21.4% |
| O=C(NCc1ccco1)C1(c2ccc(Cl)cc2)CCCC1 | -3.65% |
| CCc1ccccc1NC(=O)CSc1nnc(-c2ccncc2)o1 | 6.43% |
| CCN(CC)/[N+]([O-])=N/Oc1cc(O/[N+]([O-])=N/N2CCCC2CO)c([N+](=O)[O-])cc1[N+](=O)[O-] (stereo unspecified) | -5.78% |

| SMILES | inhibition |
| --- | --- |
| Cc1cc(/C=C2/NC(=O)NC2=O)c(C)n1-c1cccnc1 | 44.4% |
| C=CCN1C(=O)C2(OCCCO2)c2cccc(Cl)c21 | -3.46% |
| CCCNC(=O)COc1coc(CN2CCN(Cc3ccccc3)CC2)cc1=O | -16.7% |
| COc1cc(NC(=O)NCC2CCN(Cc3ccc(C)cc3)CC2)cc(OC)c1OC | 19.7% |
| COc1cc(/C=C(\C#N)c2nc3c(s2)CC(C)CC3)ccc1O (stereo unspecified) | 62.8% (active) |
| Cc1cc(NC(=O)c2cc(-c3cccs3)on2)nn1Cc1ccc(Cl)cc1 | 9.37% |
| Cc1nnc(C)n1/N=C/c1ccc(C(C)C)cc1 | -9.61% |
| Cc1ccc(-c2nnc(CN3CCN(C)CC3)o2)cc1 | 21.4% |
| O=C(OCc1nc2ccccc2[nH]1)C1CCCCC1 | 29.7% (active) |
| COc1ccc2oc(=O)c(C(=O)NCc3ccccn3)cc2c1 | 24.7% |
| CCOc1ccccc1N1C(=O)CC(Sc2nccc(C)n2)C1=O (stereo unspecified) | 10.8% |
| O=C(Nc1ccccc1)c1ccc2c(c1)OCO2 | 58.7% (active) |
| O=C(Nc1ccc(-n2cccn2)cc1)C1CCN(Cc2ccsc2)CC1 | -3% |
| O=C(OCc1ccc(Br)cc1)c1cccc(-c2nnc(-c3ccccc3)o2)c1 | 31.1% |
| Cc1ccccc1C(CC(=O)c1cccs1)C(C#N)C#N (stereo unspecified) | 60.4% (active) |
| S=c1[nH]nc(-c2cc(-c3ccccc3)n[nH]2)n1/N=C/c1c2ccccc2cc2ccccc12 | -4.79% |
| C=CCN(C(=O)Cn1ncc2c1-c1cc(C)ccc1OC2)c1ccccc1 | -10.9% |
| O=C(NCCCn1ccnc1)c1cc2c(s1)CCCC2 | -5.02% |
| O=C(Oc1ccc(F)cc1)N1CCOCC1 | -2.55% |
| Cc1cccc(NS(=O)(=O)c2ccc([N+](=O)[O-])cc2)n1 | 12.1% |
| Cc1ccc(NC(=O)CCC(=O)N/N=C/c2ccco2)c(C)c1 | 9.07% |

| SMILES | inhibition |
| --- | --- |
| Cc1cc(C)c2nc(N3CCC(C(=O)NCCN4CCOCC4)CC3)sc2c1 | 17.8% |
| O=C(Cc1cccs1)Nc1ccc([N+](=O)[O-])cc1 | -6.19% |
| O=C(N/N=C/c1cccc(OC(=O)c2ccc([N+](=O)[O-])cc2)c1)c1cccnc1 | -3.03% |
| O=c1oc2ccccc2c(NC2CCCCC2)c1NS(=O)(=O)c1ccc(Cl)cc1 | -3.24% |
| Cc1ccc(NC(=S)NCc2ccccc2Cl)c(C)c1 | -19.8% |
| COc1ccc(OCC(=O)Nc2nnc(-c3ccco3)s2)cc1 | 2.24% |
| Cc1ccnc(NC(=O)c2ccc(NC(=O)c3ccco3)cc2)c1 | 64.6% (active) |
| COc1ccc(/C=C2\N=C3CCCN3C2=O)cc1 | 84.4% (active) |
| CC(N=Cc1nc(-c2ccccc2)oc1O)c1ccccc1 (stereo unspecified) | 54.4% (active) |
| COc1ccc(OCc2cn3c(C)cc(C)nc3n2)cc1 | 48.1% (active) |
| Cc1ccc(OCc2cc(C(=O)N(C)CCc3ccccc3)no2)cc1C | 106% (active) |
| COc1ccc(N(Cc2ccccc2)S(=O)(=O)c2cccc(C(=O)O)c2)cc1 | -12.2% |
| COC(=O)Cc1ccc(Oc2ncc(C(F)(F)F)cc2Cl)cc1 | 26.3% |
| CCCOC(=O)Cc1c(O)c2ccccc2[nH]c1=O | 2.32% |
| COc1ccc(S(=O)(=O)NC(C)C(=O)NCc2ccncc2)cc1Cl (stereo unspecified) | -1.67% |
| O=C1CCCN2N=C(SCC(=O)Nc3ccc(Br)cc3)SC2=N1 | -4.09% |
| Cc1nc2sc3c(c2c(=O)n1NC(=O)CCl)CCCC3 | -6.21% |
| CC(C)=CCc1c(O)c(CC=C(C)C)c2occ(-c3ccc(O)cc3)c(=O)c2c1O | 46.6% (active) |
| COCc1ccc(C(=O)NC2CC(C)(C)Cc3c2cnn3-c2ccc(C)cc2)o1 (stereo unspecified) | 21.9% |
